Compounds with a hit are over-represented: about 2.4% of the library has one in this group of screens.
D2 antagonist – HTS Assay for Allosteric Antagonists of the Human D2 Dopamine Receptor: Primary Screen for Antagonists | hit rate 2% among 340,000 | AID 485344, 2010 | D(2) dopamine receptor (Homo sapiens), P14416 | inhibition, % at 10 µM | HEK293 TREx D2 cells, calcium flux, dopamine EC80; in the data active = inhibition above about 30%; inactive = below that, where a call was filed; also: 0% is about no effect
Target sequence (P14416 whole entry, looked up): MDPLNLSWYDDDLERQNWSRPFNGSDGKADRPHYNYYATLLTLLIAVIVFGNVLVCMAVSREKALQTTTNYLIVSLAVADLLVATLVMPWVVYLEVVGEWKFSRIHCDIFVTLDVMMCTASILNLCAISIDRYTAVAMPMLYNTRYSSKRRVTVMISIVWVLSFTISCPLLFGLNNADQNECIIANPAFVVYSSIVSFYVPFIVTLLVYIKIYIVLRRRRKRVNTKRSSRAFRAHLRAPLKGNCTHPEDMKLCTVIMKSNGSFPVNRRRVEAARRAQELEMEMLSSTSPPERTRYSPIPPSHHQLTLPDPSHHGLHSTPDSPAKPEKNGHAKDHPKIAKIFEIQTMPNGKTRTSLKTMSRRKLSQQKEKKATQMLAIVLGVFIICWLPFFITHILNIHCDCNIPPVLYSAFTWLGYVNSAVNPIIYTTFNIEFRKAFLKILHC
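Calcium mobilization kinetics were recorded at 1 s intervals in tetracycline-induced HEK293 T-REx D2 cells, first for 180 s after compound addition and then 180 s after EC80 dopamine.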
D2 PAM-1 – HTS Assay for Positive Allosteric Modulators of the Human D2 Dopamine Receptor: Primary Screen for Potentiators; HEK293 T-REx D2, calcium flux, EC20 dopamine potentiation; potentiation, % at 10 µM; hit rate 0.34% among 340,000; D(2) dopamine receptor (Homo sapiens), P14416;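 active = potentiation over 3 SD above the plate norm, cut at about 30% in these data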; also: 0% is about no effect
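Potentiation of an EC20 dopamine calcium response measured kinetically over 180 s, after a preceding 180 s compound-only read flagging agonists. Cells: inducible Hek293 Trex D2 line, 4000/well, cultured overnight at 30 C before dye loading.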
D2 PAM-2 – Beta-Arrestin HTS for Positive Allosteric Modulators of the Human D2 Dopamine Receptor: Potentiators; D(2) dopamine receptor (Homo sapiens), P14416; DiscoveRx D2 beta-arrestin cells, luminescence, 90 min; 100% = 57 uM dopamine signal; potentiation, % (concentration not given with the values); hit rate 0.23% among 360,000; AID 624464, 2012; in the data active = potentiation above about 50%
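PathHunter beta-arrestin assay in DiscoveRx D2 cells. Compounds were added with an EC20 of dopamine (50 nM final) for 90 min at 37 deg C. Luminescence was read 1 h after detection reagent, with 57 uM dopamine as the EC100 control.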
D2 ag-1 – HTS Assay for Allosteric Agonists of the Human D2 Dopamine Receptor: Primary Screen for Agonists | D(2) dopamine receptor (Homo sapiens), P14416 | HEK293 T-REx D2 cells, calcium flux agonist mode | activation, % at 2 µM | hit rate 0.53% among 340,000;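 active = activation over 3 SD above normal in the single-dose calcium agonist read, cut at about 30% in these data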; also: 0% is about no effect
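HEK293 Trex D2 cells, tetracycline-induced, o/n 30 C 5% CO2; no-wash Ca dye, RT 30–90 min; 10-cycle baseline, 23 nl cpd added, kinetic Ca read 180 s; agonist hits = positive Ca response.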
D2 ag-2 – Beta-Arrestin HTS for Positive Allosteric Modulators of the Human D2 Dopamine Receptor: Agonists | AID 624465, 2012 | DiscoveRx PathHunter D2 beta-arrestin, luminescence, 90 min; 100% = 57 uM dopamine signal | activation, % (test concentration not listed) | hit rate 0.084% among 360,000; in the data active = activation above about 40%
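Agonist mode: compounds alone added to overnight-plated D2 PathHunter cells for 90 min at 37 C, with 57 uM final dopamine (EC100) defining full response. Beta-arrestin recruitment detected by chemiluminescent reagent, read after 1 h at ambient temperature.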
An asterisk follows results filed as active; . = no result given.

SMILES | D2 antagonist | D2 PAM-1 | D2 PAM-2 | D2 ag-1 | D2 ag-2
Cc1ccc(NC(=O)CSc2nnc(COc3ccc(Cl)cc3)o2)c(C)c1 | . | 0 | . | 1 | .
CC(=O)CCc1ccc(OCCCCN2CCC(Cc3ccccc3)CC2)cc1 | 54* | -26 | -7 | 0 | -1
COc1cc(OC)cc(C(=O)NC(=S)Nc2ccc(NC(=O)c3ccco3)cc2)c1 | -1 | 37* | 12 | 2 | 1
Cc1ccc(SC[C@H](c2ccccc2)N2CCN(CCc3ccccc3)CCC2=O)cc1 | 41* | -8 | -30 | 0 | 3
O=C(NCc1cccs1)c1cccc2c(-c3cccnc3)coc12 | . | . | -5 | . | 10
CCOC(=O)c1c(NC(=O)c2cc3nc(-c4ccccc4)cc(C(F)(F)F)n3n2)sc2c1CCC(C)C2 (stereo not drawn) | . | -4 | . | 1 | .
CC(=O)C1=CCC(c2ccc(Cl)cc2)N(S(=O)(=O)c2ccccc2C)C1 (stereo not drawn) | . | . | -6 | . | -10
CCOC(=O)C1=C(COC(=O)COc2ccc(Br)cc2)NC(=O)NC1C (stereo not drawn) | 83* | 0 | 15 | 0 | 6
COc1cc(/C=C2\SC(=Nc3ccccc3)NC2=O)cc(Cl)c1O | 38* | -10 | -15 | 74* | -2
N#Cc1ccc(Sc2ccccn2)c([N+](=O)[O-])c1 | 38* | 11 | 3 | 0 | 4
Cc1cc(=O)oc2ccc(OCC(=O)NCc3ccco3)cc12 | -11 | -3 | -12 | 0 | -3
Cc1ccc(C)c(NC(=O)CSc2nnc(CNC(=O)c3ccccc3)n2-c2ccccc2)c1 | . | -3 | . | -1 | .
Nc1cc(C(F)(F)F)ccc1-n1cccc1 | 39* | -9 | 1 | 0 | 0
CCOC(=O)N1CCC(NCCNC(=O)c2ccc(F)cc2)CC1 | 66* | -25 | -21 | 5 | -1
CCCCOC(=O)C1=C(C)NC(=O)NC1c1ccc([N+](=O)[O-])s1 (stereo not drawn) | 5 | 5 | 58* | 2 | 2
Cc1coc2c1c(C)cc1oc(=O)c(CC(=O)NCC(=O)O)c(C)c12 | 8 | -11 | -5 | 2 | 2
CCC(=O)N1CCc2cc(Br)cc(S(=O)(=O)CCC(=O)Nc3ccc(CC)cc3)c21 | . | -15 | . | -1 | .
Cc1nc(SCc2cc(=O)c3cccc(F)c3[nH]2)n[nH]1 | . | -5 | . | 0 | .
CC1(C)Oc2ccc(C(=O)NC3CCCC3)cc2N(CC(=O)NC2CCCCC2)C1=O | 52* | -21 | -19 | 1 | -3
COc1cccc(C2CC(=O)Nc3cc(OC)c(OC)cc32)c1 (stereo not drawn) | 27 | 6 | 4 | 0 | 3
COc1ccc(CNc2ncnc3c2nnn3C)cc1 | . | 3 | . | 1 | .
Cn1c(Cn2c(=O)sc3ccccc32)nnc1SCC(=O)NCc1ccco1 | 12 | -10 | -1 | 1 | -7
S=C1NC2(CCCCC2)Cc2ccccc21 | 32* | -6 | -6 | -1 | -2
Cc1ccc(S(=O)(=O)N(C)C)cc1NC(=S)NC(=O)C12CC3CC(CC(C3)C1)C2 | 9 | 4 | 10 | -1 | 1
COc1cc(NC(=O)CSc2nc(C)c(C)c(C)n2)cc(OC)c1 | 48* | 6 | -2 | -1 | -3
SMILES | D2 antagonist | D2 PAM-1 | D2 PAM-2 | D2 ag-1 | D2 ag-2
Cc1cc2nc(C3CCCN(C(=S)Nc4ccccc4)C3)[nH]c2cc1C (stereo not drawn) | 31* | 7 | -8 | -1 | 0
O=C(CCCN=C1NS(=O)(=O)c2ccccc21)Nc1ccc(Cl)cc1 | 6 | -16 | -14 | 0 | -2
CC1=CC(c2ccc(Cl)cc2)n2nc(NS(=O)(=O)c3ccc(C)cc3)nc2N1 (stereo not drawn) | -8 | -3 | 0 | 0 | 0
N=c1oc2ccc(Br)cc2cc1C(=O)NCc1ccc(F)cc1 | 9 | -4 | -8 | 0 | -4
Cc1ccc2nc(CN3CCN(C(=O)Nc4ccc(C)c(F)c4)CC3)oc2c1 | . | -10 | . | . | .
CN(C)CCNC(=O)CN1C(=O)COc2ccc(C(C)(C)C)cc21 | 36* | 1 | -11 | 0 | -3
Cc1nc(SCC(=O)NCc2ccco2)c2c3c(sc2n1)CCCC3 | 36* | 1 | -5 | 1 | -3
O=C(COC(=O)c1ccc(Sc2ccccc2)c([N+](=O)[O-])c1)NC1CCS(=O)(=O)C1 (stereo not drawn) | 32* | 8 | -12 | 1 | -1
O=C(CCc1nc2ccccc2c(=O)[nH]1)Nc1cc(Cl)ccc1N1CCCCC1 | 43* | -6 | -5 | 0 | -5
O=C(CCCCl)N1CCc2[nH]c3ccccc3c2C1 | 32* | -17 | -26 | 19 | 10
CCN(CCCNC(=O)c1ccc(Sc2ccc(F)cc2)c(NC(C)=O)c1)c1ccccc1 | . | 14 | . | . | .
Cc1cc(C)n(-c2ccc([N+](=O)[O-])cc2)n1 | 34* | -2 | -1 | -1 | 2
COc1cccc(-c2cnc(C(O)c3cccc(F)c3)[nH]2)c1 (stereo not drawn) | . | . | -8 | . | -5
COc1ccc(OC)c(NC(=O)CSc2nncc3ccccc23)c1 | 0 | 0 | -7 | 0 | -1
COc1ccc(C(=O)NCCCn2ccnc2)cc1 | -7 | 2 | 21 | 0 | -2
COc1ccc(C2Nc3ccc(Br)cc3C(c3ccccc3)N2CC(=O)O)cc1 (stereo not drawn) | 61* | -19 | -47 | 0 | -7
Cc1ccccc1S(=O)(=O)Cc1ccc(C(=O)NCc2ccccc2Cl)o1 | . | 0 | . | 1 | .
O=C(NCc1ccccn1)c1cccc(S(=O)(=O)Nc2ccc(F)cc2)c1 | -5 | 10 | -13 | 0 | -1
CCCn1c(=O)c2sccc2n2c(CCCC(=O)N3CCN(c4ccc(OC)cc4)CC3)nnc12 | . | -7 | . | . | .
c1ccc(CC2CCN(Cc3ccccn3)CC2)cc1 | 30* | -14 | -20 | 0 | -4
CC(C)(C)NCCOc1ccc2ccccc2c1 | 45* | -21 | -11 | 3 | -2
NC(=Nc1ccccc1)Nc1ccccc1 | 56* | -17 | -6 | 79* | 9
CCOc1ccccc1OCCN1CCC(Cc2ccccc2)CC1 | 64* | -18 | -19 | -2 | 0
Brc1ccc(Oc2ncc(CN3CCOCC3)s2)cc1 | 7 | -3 | -26 | 0 | -1
O=C(CSc1nnc(-c2cccs2)n1C1CC1)NCC1CCCO1 (stereo not drawn) | 23 | -11 | 2 | 3 | 7
COC(=O)CN1C(c2cccc(Cl)c2)=Nc2ccc(Cl)cc2C1c1ccccc1 (stereo not drawn) | 21 | -13 | -36 | -2 | -2
CCN(CC)CCNC(=O)c1cn(-c2ccccc2)nc1-c1cccs1 | 37* | -24 | -17 | 1 | -1
CC1CC(=O)Nc2ccccc2N1C(=O)COc1ccc2ccccc2c1 (stereo not drawn) | . | . | 2 | . | 2
Cc1ccc(C(=S)N2CCN(Cc3ccccc3)CC2)s1 | 50* | -32 | -9 | 0 | 4

Source: PubChem
